WRN helicase inh-1: WRN helicase (human) inhibition; Q14191; WRN helicase unwinding, fluorescent forked duplex, kinetic; Potency, µM (series often up to 114 µM), actives largely listed as inhibitors; actives 0.46% (n = 360,000); also: nearly all actives have a fitted effect of over 55% in size
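Kinetic red-fluorescence monitoring (525/598 nm) tracks WRN helicase activity after 100 nM fluorophore-quencher forked duplex and 2 mM ATP are added to 20 nM enzyme pretreated 15 min at room temperature with compound.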
POLI inh: DNA polymerase iota (human) inhibition; Pol iota fluorescent replication assay, 10 min; Potency, µM (doses to about 115 µM), actives largely listed as inhibitors; actives 1% (n = 390,000)
Target sequence (Q9UNA4 whole entry, looked up): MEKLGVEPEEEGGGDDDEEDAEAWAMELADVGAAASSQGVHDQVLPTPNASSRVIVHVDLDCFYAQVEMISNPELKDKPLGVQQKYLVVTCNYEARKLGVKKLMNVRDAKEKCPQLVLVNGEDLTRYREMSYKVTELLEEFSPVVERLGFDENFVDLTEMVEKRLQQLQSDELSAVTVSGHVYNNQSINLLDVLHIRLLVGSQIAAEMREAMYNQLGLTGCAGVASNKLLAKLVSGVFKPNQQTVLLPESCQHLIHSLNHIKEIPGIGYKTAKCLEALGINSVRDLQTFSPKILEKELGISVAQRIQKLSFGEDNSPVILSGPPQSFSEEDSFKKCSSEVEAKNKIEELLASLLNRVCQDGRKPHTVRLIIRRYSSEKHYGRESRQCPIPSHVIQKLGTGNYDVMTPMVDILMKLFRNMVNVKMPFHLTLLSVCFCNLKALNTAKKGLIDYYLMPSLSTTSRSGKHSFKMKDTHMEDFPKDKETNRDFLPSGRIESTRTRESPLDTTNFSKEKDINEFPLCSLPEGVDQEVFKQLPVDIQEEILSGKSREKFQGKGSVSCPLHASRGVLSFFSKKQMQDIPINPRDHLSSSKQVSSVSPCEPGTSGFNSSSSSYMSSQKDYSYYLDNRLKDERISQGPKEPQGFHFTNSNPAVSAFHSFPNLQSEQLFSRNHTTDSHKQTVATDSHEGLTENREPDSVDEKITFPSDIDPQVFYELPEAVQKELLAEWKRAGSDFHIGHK
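Fluorescent replication assay read twice, at 0 min and 10 min after adding 50 nM (final) substrate. Enzyme (10 nM) and compounds were first incubated 15 min at room temperature; enzyme-free buffer wells were negative controls.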
FEN1 inh-1: blocks human flap endonuclease 1 | P39748 | Recombinant FEN1 flap cleavage, fluorescence, 15 min | Potency, µM (titrated, usually from 114 µM), hits mostly inhibitors | actives 0.35% (n = 390,000); also: nearly all actives have a fitted effect of over 65% in size
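Potency values derive from four-parameter Hill fits of normalized qHTS data. The reaction used 10 nM FEN1 preincubated 15 min at room temperature with compound, then 50 nM DNA substrate, read at 0 and 15 min.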
Pol beta inh: DNA polymerase beta (human) inhibition | P06746 | Pol beta primer extension/strand displacement, fluorescence kinetic | Potency, µM (doses to about 114 µM), most hits filed as inhibitors | actives 1.3% (n = 340,000) | AID 485314
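10 nM enzyme + cpd, 15 min RT; start with substrate 50 nM final; read 0 min and after 10 min RT. Corrected, normalized data; 4-parameter Hill curve fit.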
Pol eta inh-1: inhibitors of human DNA polymerase eta; Potency, µM (highest dose often 114 µM), most hits filed as inhibitors; Q9Y253; actives 1.2% (n = 390,000); AID 588591; recombinant Pol eta, fluorescent DNA replication assay
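Fluorescent replication assay: 50 nM final substrate added after a 15 min room-temperature compound preincubation with 10 nM enzyme. Signal taken at 0 min and again at 10 min.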
Pol kappa inh-1: DNA polymerase kappa (human) inhibition | Q9UBT6 | purified Pol kappa, fluorescent DNA synthesis assay, 10 min | Potency, µM (series often up to 107 µM), hits mostly inhibitors | actives 0.53% (n = 400,000) | AID 588579
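Kinetic fluorescence screen: compound preincubated 15 min RT with 10 nM enzyme; 50 nM substrate (final) initiates; reads at 0/10 min.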
BAZ2B inh: inhibits human BAZ2B bromodomain, hit validation; shares compounds with Pol kappa inh-1; AlphaScreen BAZ2B / biotin-H3K14Ac peptide displacement; Potency, µM, hits mostly inhibitors; actives 100% (n = 25); calls by dose curve
AlphaScreen ctr: AlphaScreen signal interference, BAZ2B hit counter-screen; AlphaScreen biotin-His6 peptide bead counterscreen, signal decrease; shares compounds with Pol kappa inh-1; Potency, µM (top dose mostly 57.1 µM), most hits filed as inhibitors; 25 tested, under 10 active; AID 588859;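 active = clear concentration-dependent signal drop in the bead assay lacking the target, so a primary-screen artifact; inconclusive = weak, partial or single-dose response; inactive = no response, so a real primary hit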
PGK validate: validation of Trypanosoma brucei phosphoglycerate kinase inhibitors | shares compounds with Pol kappa inh-1 | TbPGK coupled GAPDH assay, Kinase-Glo luminescence | Potency, µM (highest dose often 57.5 µM), most hits filed as inhibitors | actives 79% (n = 500); also: nearly all actives have a fitted effect of over 65% in size
Pol iota confirm: Human Pol iota inhibitor confirmatory assay. shares compounds with Pol kappa inh-1. Pol iota primer extension, TAMRA/BHQ fluorescence. Potency, µM, hits mostly inhibitors. actives 77% (n = 1,500). AID 720496
GALK confirm: confirmation of human galactokinase (GALK) inhibitors; shares compounds with Pol eta inh-1; purified GALK, Kinase-Glo ATP depletion luminescence; Potency, µM (top dose mostly 115 µM), actives largely listed as inhibitors; actives 70% (n = 150); AID 2015
GALK redox cs: redox cycling activity in phenol red-HRP assay; Potency, µM (top dose mostly 115 µM), most hits filed as inhibitors; Phenol red-HRP H2O2 redox cycling, absorbance 600 nm; shares compounds with Pol eta inh-1; AID 2035; actives 40% (n = 150)
HEK293 tox: HEK-293 cytotoxicity, GALK inhibitor secondary; Potency, µM (series often up to 46.1 µM), hits mostly inhibitors; HEK-293 viability, ATP luminescence (CellTiter-Glo), 24/48 h; AID 2547; actives 10% (n = 170); shares compounds with Pol eta inh-1
Pol kappa inh-2: Pol kappa (human) inhibition, cherry-pick confirmation; actives 76% (n = 920); Potency, µM, actives largely listed as inhibitors; purified Pol-kappa, fluorescent strand-displacement substrate; shares compounds with Pol eta inh-1
Pol eta inh-2: Pol eta (human) inhibition, cherry-pick confirmation. shares compounds with Pol eta inh-1. Pol eta primer extension, TAMRA/BHQ fluorescence, 10 min. Potency, µM, most hits filed as inhibitors. actives 64% (n = 2,600). AID 720502
FEN1 inh-2: FEN1 inhibition, cherry-pick retest; shares compounds with FEN1 inh-1; FEN1 flap cleavage, TAMRA/BHQ2 fluorogenic DNA substrate; Potency, µM, usual class: inhibitors; actives 79% (n = 880); also: nearly all actives have a fitted effect of over 60% in size
WRN helicase inh-2: WRN helicase inhibition, cherry-pick retest | Potency, µM (series often up to 57.1 µM), actives largely listed as inhibitors | actives 63% (n = 610) | shares compounds with WRN helicase inh-1 | WRN helicase DNA unwinding, fluorescence kinetic; also: nearly all actives have a fitted effect of over 65% in size
TO displacement: binds DNA, flagged in WRN inhibitor counterscreen. actives 10% (n = 610). Potency, µM (titrated, usually from 57.1 µM), actives largely listed as inhibitors. shares compounds with WRN helicase inh-1. AID 720499. thiazole orange DNA binding displacement, fluorescence;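 also: drop in dye fluorescence marks compound binding to DNA; nearly all actives have a fitted effect of over 60% in size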
BLM counter: blocks human BLM helicase in WRN counterscreen; shares compounds with WRN helicase inh-1; Recombinant BLM helicase DNA unwinding, red fluorescence; Potency, µM (titrated, usually from 57.1 µM), usual class: inhibitors; actives 60% (n = 610); also: nearly all actives have a fitted effect of over 60% in size
Numbers stand for hits; 0 = inactive; ? = inconclusive; - = no result given; [ ] = remark or other dose. An excerpt weighted towards active compounds, which were near 2.4% of everything screened. Unless noted, calls follow the shape of the dose curve; as a rule, active = well fitted curve in the direction sought with a large enough effect; inconclusive = small, poorly fitted or top-dose-only effect, or another doubt; inactive = no such curve, though single readings can be large; an effect the other way counts as inactive or inconclusive.

SMILES	WRN helicase inh-1	POLI inh	FEN1 inh-1	Pol beta inh	Pol eta inh-1	Pol kappa inh-1	Pol iota confirm	Pol eta inh-2	FEN1 inh-2	others
CCN1C(=O)C(=C/C=C/c2ccco2)C(=O)N(CC)C1=S	28.2µM	?	22.4µM	14.1µM	3.55µM	?	16.8	7.57	-	PGK validate=29.1µM;Pol kappa inh-2=7.52;WRN helicase inh-2=21.5µM;TO displacement=0;BLM counter=19.2µM
CCOC(=O)[C@]12Cc3cc(C)ccc3[C@H]1N(C1CCCCC1)C(=O)c1cc(OC)ccc12	0	-	-	-	-	-	-	-	-
CCOC(=O)c1ccc(N=Cc2c(O)n(-c3ccc(OC)cc3)c(=S)[nH]c2=O)cc1	?	0	?	0	?	0	3.8	-	9.5
CC(C)C[C@H]1C(=O)N2CCC[C@H]2[C@]2(O)O[C@](NC(=O)[C@@H]3C=C4c5cccc6[nH]c(Br)c(c56)C[C@H]4N(C)C3)(C(C)C)C(=O)N12	-	-	-	-	-	0	-	-	-
CCOP(=O)(OCC)C(O)c1ccc2c(c1)OCO2 (centres undefined)	0	0	0	0	0	0	-	-	-
COc1ccc(/C=C2/C(=O)N(Cc3ccco3)C(=O)N(C(C)C)C2=O)cc1	0[11.6 µM]	7.94µM	?	20µM	4.47µM	20µM	21.2	10.7	26.9	PGK validate=?
CCN1C[C@@]2(COC)C3[C@@H](OC)C4[C@@H]1C3([C@@H]1C[C@]3(O)[C@H](OC(=O)c5ccccc5)[C@@H]1[C@]4(OC(C)=O)[C@@H](O)[C@@H]3OC)[C@H](OC)C[C@H]2O	-	-	-	-	-	0	-	-	-
CCOC(=O)C1=C(C)N=c2s/c(=C\c3ccc(OCC(=O)O)cc3)c(=O)n2C1c1ccc(Cl)cc1 (centres undefined)	?	?	?	22µM	?	50µM	21	-	76	BAZ2B inh=14;AlphaScreen ctr=0;PGK validate=4.6µM
COCCN1C(=O)NC(=O)/C(=C\c2ccc(F)cc2)C1=O	0	0	0	?	0	0	-	-	-
CNc1ccc2nc3ccccc3[n+](C)c2c1	3µM	35µM	?	28µM	50µM	20µM	75	67	38	Pol kappa inh-2=19
CC(C)N1C(=O)/C(=C/C=C/c2ccco2)C(=O)N(Cc2ccco2)C1=O	35.5µM	?	56.2µM	22.4µM	2.51µM	22.4µM	18.9	9.53	-	WRN helicase inh-2=17.1µM;TO displacement=0;BLM counter=8.57µM
O=C1NC(=S)N(c2ccccc2)C(=O)/C1=C/c1ccco1	0.947µM	1.58µM	8.91µM	10µM	0.794µM	2.51µM	0.474	0.757	16.9	PGK validate=0.326µM;Pol kappa inh-2=0.67;WRN helicase inh-2=0.961µM;TO displacement=10.8µM;BLM counter=0.192µM
CCN(CC(=O)Nc1c(F)cccc1F)C(=O)/C=C/c1ccc2ccccc2n1	22.4µM	4.47µM	50.1µM	-	1.12µM	8.91µM	9.47	19	75.7	BAZ2B inh=14.1;AlphaScreen ctr=?;WRN helicase inh-2=19.2µM;TO displacement=?;BLM counter=3.83µM
O=C(Oc1ccc(N2C(=O)C3C4CCC(C4)C3C2=O)cc1)c1ccco1 (centres undefined)	0	0	0	0	0	0	-	-	-
C[n+]1c2ccccc2nc2ccc(NCCO)cc21	4.7µM	?	40µM	28µM	40µM	45µM	75	67	43	Pol kappa inh-2=42
COc1ccccc1/C=C1\C(=O)NC(=S)N(c2ccccc2)C1=O	0	?	0	0	0	0	-	-	-
O=[N+]([O-])c1cccc(O)c1	0	0	0	-	0	0	-	-	-
Cc1cccc(N2C(=O)NC(=O)/C(=C/c3ccc(-c4ccc(C(=O)O)c(Cl)c4)o3)C2=O)c1	-	-	-	0	-	-	-	-	-
COc1cc2c(ccc3c4cc(OC)c(OC)cc4c[n+](C)c23)cc1O	?	?	3.5µM	-	?	32µM	19	-	2.7
O=C(NC1CC1)c1cc(-c2ccco2)nc2ccccc12	20µM	?	?	?	3.5µM	20µM	-	-	-	BAZ2B inh=10;AlphaScreen ctr=?;WRN helicase inh-2=6.1µM;TO displacement=?;BLM counter=0.96µM
O=c1[nH]/c(=C\c2ccc(N(CCCl)CCCl)cc2)c(=O)[nH]/c1=C\c1ccc(N(CCCl)CCCl)cc1	-	0	0	-	-	0	-	-	-
COCCN(Cc1cc2cc3c(cc2nc1Cl)OCO3)C(=O)c1ccc(C)cc1	0	0	0	0	0	0	-	-	-	BAZ2B inh=11.2;AlphaScreen ctr=?
Cc1nc2c(=O)n(C)c(=O)nc-2n(C)n1	0[11.6 µM]	0	0	?	0.79µM	0	1.5	4.3	-	PGK validate=1.5µM;GALK confirm=1.9µM;GALK redox cs=0.94µM;HEK293 tox=10µM
